Experimental data from PubChem BioAssay (NCATS).
Records with an inconclusive call do not appear. Active and inactive are the calls of the source. Calls come from the whole dose curve; as a rule, active = well fitted curve in the direction sought with a large enough effect; inconclusive = small, poorly fitted or top-dose-only effect, or another doubt; inactive = no such curve, though single readings can be large; an effect the other way counts as inactive or inconclusive.

Experiments:
HEK293T [1] = assay: qHTS assay to identify novel small-molecules to repurpose for Merkel cell carcinoma treatment (AID 1296009); conditions: MCC and control cell lines, CellTiter-Glo viability, 72 h; at 44.8 µM (top of the series) unless noted; note: nearly all actives have a fitted effect of over 60% in size
Method in brief: (§1)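 72 hr, 37 degree celsius; NPC 8-pt / MIPE 11-pt dose response; compound pinned in DMSO; CellTiter-Glo, 10 min RT, luminescence; normalized to no-cell and DMSO controls.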

C33A = assay: Primary qHTS to identify gynecologic anti-cancer compounds using libraries of approved drugs and bioactive compounds (AID 1345084); conditions: Gynecologic cancer cell panel viability, ATPlite luminescence, 48 h; series mostly up to 57.5 µM; note: % is set by controls: 0 for no effect and ±100 for the full control effect; nearly all actives have a fitted effect of over 55% in size
Method in brief: (§2)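 Cells, 1,000 per well, plated 16 h, then exposed 48 h at 37 C to compounds. Viability by ATPlite luminescence after 15 min at room temperature.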

CASKI = assay: as above; conditions: Gynecologic cancer cell panel viability, ATPlite luminescence, 48 h; series mostly up to 57.5 µM
Method in brief: as §2

Es-2 = assay: as above; conditions: Gynecologic cancer cell panel viability, ATPlite luminescence, 48 h; series mostly up to 57.5 µM
Method in brief: as §2

HeLa = assay: as above; conditions: Gynecologic cancer cell panel viability, ATPlite luminescence, 48 h; series mostly up to 57.5 µM
Method in brief: as §2

Hek293T [2] = assay: as above; conditions: Gynecologic cancer cell panel viability, ATPlite luminescence, 48 h, control line for the selectivity index; series mostly up to 57.5 µM
Method in brief: as §2

JEG-3 = assay: as above; conditions: Gynecologic cancer cell panel viability, ATPlite luminescence, 48 h; series mostly up to 57.5 µM
Method in brief: as §2

OV90 = assay: as above; conditions: Gynecologic cancer cell panel viability, ATPlite luminescence, 48 h; series mostly up to 57.5 µM
Method in brief: as §2

PA-1 = assay: as above; conditions: Gynecologic cancer cell panel viability, ATPlite luminescence, 48 h; series mostly up to 57.5 µM
Method in brief: as §2

SKOV3 = assay: as above; conditions: Gynecologic cancer cell panel viability, ATPlite luminescence, 48 h; series mostly up to 57.5 µM
Method in brief: as §2

Tov-21-G = assay: as above; conditions: Gynecologic cancer cell panel viability, ATPlite luminescence, 48 h; series mostly up to 57.5 µM
Method in brief: as §2

Tov112D = assay: as above; conditions: Gynecologic cancer cell panel viability, ATPlite luminescence, 48 h; series mostly up to 57.5 µM
Method in brief: as §2

NIH3T3 = assay: qHTS assay to identify novel small-molecules to repurpose for Merkel cell carcinoma treatment (AID 1296009); conditions: MCC and control cell lines, CellTiter-Glo viability, 72 h; at 44.8 µM (top of the series) unless noted; note: nearly all actives have a fitted effect of over 60% in size
Method in brief: as §1

CAOV3 = assay: Primary qHTS to identify gynecologic anti-cancer compounds using libraries of approved drugs and bioactive compounds (AID 1345084); conditions: Gynecologic cancer cell panel viability, ATPlite luminescence, 48 h; series mostly up to 57.5 µM; note: % is set by controls: 0 for no effect and ±100 for the full control effect; nearly all actives have a fitted effect of over 55% in size
Method in brief: as §2

CC(C)C1CCC(CO)=CC1/C=C(\CO)C(=O)OCC1(O)CCC(C(C)C)C2C=C(C(=O)O)COC(=O)C21 (stereo unspecified)
inactive: outcome (HEK293T [1]) inactive [at 17.4 µM] | Potency (C33A) | outcome (CASKI) | Potency (Es-2) | Potency (HeLa) | Potency (Hek293T [2]) | Potency (JEG-3) | Potency (OV90) | Potency (PA-1) | Potency (SKOV3) | Potency (Tov-21-G) | Potency (Tov112D)

CC1(C)CC[C@]2(C(=O)O[C@@H]3O[C@H](CO)[C@@H](O)[C@H](O)[C@H]3O)CC[C@]3(C)C(=CCC4[C@@]5(C)C[C@H](O)[C@H](O[C@@H]6OC[C@@H](O)[C@H](O)[C@H]6O)[C@@](C)(CO)C5CC[C@]43C)C2C1 (stereo partly specified)
inactive: outcome (NIH3T3) inactive [at 9.27 µM] | activity change, negative = cytotoxicity (C33A) 6.67% [at 11.6 µM] | activity change, negative = cytotoxicity (CAOV3) 10.5% [at 11.6 µM] | activity change, negative = cytotoxicity (CASKI) 2.82% [at 11.6 µM] | activity change, negative = cytotoxicity (Es-2) 1.33% [at 11.6 µM] | activity change, negative = cytotoxicity (HeLa) 24.4% [at 11.6 µM] | activity change, negative = cytotoxicity (Hek293T [2]) 12.6% [at 11.6 µM] | activity change, negative = cytotoxicity (JEG-3) 17% [at 11.6 µM] | activity change, negative = cytotoxicity (OV90) 6.42% [at 11.6 µM] | activity change, negative = cytotoxicity (PA-1) 8.05% [at 11.6 µM] | activity change, negative = cytotoxicity (SKOV3) 21.5% [at 11.6 µM] | activity change, negative = cytotoxicity (Tov-21-G) -9.27% [at 11.6 µM] | activity change, negative = cytotoxicity (Tov112D) 3.56% [at 11.6 µM]

CCOC(=O)C(CCc1ccccc1)NC1CCCN2CCCC(C(=O)O)N2C1=O (stereo unspecified)
inactive: outcome (HEK293T [1]) | Potency (C33A) | Potency (CAOV3) | Potency (Es-2) | Potency (HeLa) | Potency (Hek293T [2]) | Potency (JEG-3) | Potency (OV90) | Potency (PA-1) | Potency (Tov-21-G) | Potency (Tov112D)

C/C(=C\CCC(C)CCO)C(=O)OC[C@H]1O[C@@H](O[C@@H]2OC=C(C(=O)O)[C@H]3CC[C@](C)(O)[C@@H]23)C(O)[C@@H](O)C1O (stereo partly specified)
inactive: outcome (NIH3T3) inactive [at 17.4 µM] | Potency (C33A) | Potency (CAOV3) | outcome (CASKI) | Potency (Es-2) | Potency (HeLa) | Potency (Hek293T [2]) | Potency (JEG-3) | Potency (OV90) | Potency (PA-1) | Potency (SKOV3) | Potency (Tov-21-G) | Potency (Tov112D)

COc1cc([C@H]2OC[C@](O)(Cc3ccc(O[C@@H]4O[C@H](CO)[C@@H](O)[C@H](O)[C@H]4O)c(OC)c3)[C@@H]2CO)ccc1O
inactive: outcome (NIH3T3) inactive [at 17.4 µM] | Potency (C33A) | Potency (CAOV3) | outcome (CASKI) | Potency (Es-2) | Potency (HeLa) | Potency (Hek293T [2]) | Potency (JEG-3) | Potency (OV90) | Potency (PA-1) | Potency (SKOV3) | Potency (Tov-21-G) | Potency (Tov112D)

CC(C)Oc1ccc(-c2nc(-c3cccc4c3CCC4NCCC(=O)O)no2)cc1C#N (stereo unspecified)
inactive: outcome (NIH3T3) | Potency (C33A) | Potency (CAOV3) | outcome (CASKI) | Potency (Es-2) | Potency (HeLa) | Potency (Hek293T [2]) | Potency (JEG-3) | Potency (OV90) | Potency (PA-1) | Potency (SKOV3) | Potency (Tov-21-G) | Potency (Tov112D)

CN1CCc2cc(Cl)c(O)cc2[C@@H](c2cccc3c2OCC3)C1
inactive: outcome (NIH3T3) | Potency (C33A) | Potency (CAOV3) | outcome (CASKI) | Potency (Es-2) | Potency (HeLa) | Potency (Hek293T [2]) | Potency (JEG-3) | Potency (OV90) | Potency (PA-1) | Potency (SKOV3) | Potency (Tov-21-G) | Potency (Tov112D)

COC(=O)C(CC1(O)c2ccccc2N2C(=O)C(CC(C)C)NC21)n1cnc2ccccc2c1=O (stereo unspecified)
inactive: outcome (NIH3T3) inactive [at 17.4 µM] | Potency (C33A) | Potency (CAOV3) | outcome (CASKI) | Potency (Es-2) | Potency (HeLa) | Potency (Hek293T [2]) | Potency (JEG-3) | Potency (OV90) | Potency (PA-1) | Potency (SKOV3) | Potency (Tov-21-G) | Potency (Tov112D)

O=C(NC1Cc2ccccc2N(C[C@@H](O)CO)C1=O)c1cc2cc(Cl)sc2[nH]1 (stereo partly specified)
inactive: outcome (NIH3T3) | Potency (C33A) | Potency (CAOV3) | outcome (CASKI) | Potency (Es-2) | Potency (HeLa) | Potency (Hek293T [2]) | Potency (JEG-3) | Potency (OV90) | Potency (PA-1) | Potency (SKOV3) | Potency (Tov-21-G) | Potency (Tov112D)

C[C@@H](NC(=O)c1cc(C(=O)N[C@@H](Cc2ccccc2)[C@H](O)CNC2CC2)cc(N(C)S(C)(=O)=O)c1)c1ccccc1
inactive: outcome (NIH3T3) | Potency (C33A) | Potency (CAOV3) | outcome (CASKI) | Potency (Es-2) | Potency (HeLa) | Potency (Hek293T [2]) | Potency (JEG-3) | Potency (OV90) | Potency (PA-1) | Potency (SKOV3) | Potency (Tov-21-G) | Potency (Tov112D)

CC(C)c1ccc2c(c1)CCC1[C@](C)(C(=O)O)CCC[C@]21C (stereo partly specified)
inactive: outcome (NIH3T3) | Potency (C33A) | Potency (CAOV3) | outcome (CASKI) | Potency (Es-2) | Potency (HeLa) | Potency (Hek293T [2]) | Potency (JEG-3) | Potency (OV90) | Potency (PA-1) | Potency (SKOV3) | Potency (Tov-21-G) | Potency (Tov112D)

CN1CCN(c2nc(-c3ccc(C(=O)NC4(C(=O)NCC#N)CCCCC4)cc3)cs2)CC1
inactive: outcome (NIH3T3) | Potency (C33A) | Potency (CAOV3) | outcome (CASKI) | Potency (Es-2) | Potency (HeLa) | Potency (Hek293T [2]) | Potency (JEG-3) | Potency (OV90) | Potency (PA-1) | Potency (SKOV3) | Potency (Tov-21-G) | Potency (Tov112D)

C[C@@H]1CC[C@]2(C(=O)O)CC[C@]3(C)C(=CCC4[C@@]5(C)C[C@@H](O)[C@H](O)[C@@](C)(CO)C5CC[C@]43C)C2[C@H]1C (stereo partly specified)
inactive: outcome (NIH3T3) inactive [at 17.4 µM] | Potency (C33A) | Potency (CAOV3) | outcome (CASKI) | Potency (Es-2) | Potency (HeLa) | Potency (Hek293T [2]) | Potency (JEG-3) | Potency (OV90) | Potency (PA-1) | Potency (SKOV3) | Potency (Tov-21-G) | Potency (Tov112D)
